Source: PubChem BioAssay
“And” between values parts separate entries of the source, which are not always exact repeats. Identical values can stand only once. For part of these data: Measured potencies and affinities stand elsewhere. The source made the active and inactive calls. Unless noted, no rule for the calls is given here.

Columns and labels:
[1] = polyglutamine-triggered caspase-3 activation inhibitors, cell-based (AID 1583); details: polyglutamine-induced caspase-3 activation, cell assay; stronger effect = higher value;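 tested at 10 µM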
[2] = suppressors of polyQ aggregation in yeast, 75Q-TubU reporter (AID 1593); details: Yeast 75Q polyglutamine aggregation reporter
[3] = rescue of polyQ-huntingtin neuronal dysfunction in worms, whole organism, C. elegans mechanosensory neurons, N-terminal huntingtin (AID 1599); details: touch response, stronger effect = higher value
[4] = inhibitors of mitochondrial cytochrome c release, biochemical, purified mitochondria (AID 1603); details: stronger effect = lower value;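 also: mouse liver mitochondria challenged with calcium chloride; signal normalized to the plate average as 100%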
[5] = inhibitors of polyQ protein aggregation (AID 1604); details: polyglutamine-induced protein aggregation inhibition assay; stronger effect = higher value; tested at 2.5 µM
[6] = enhancers of glutamate uptake in motor neurons, MN-1 cell line (AID 1612); details: MN-1 motor neuron cells, stronger effect = higher value;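 also: tested at 1 µM final; 0% = mean of DMSO vehicle wells on each plate; positive means more glutamate uptake than control and negative means less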
[7] = suppressors of polyglutamine aggregation in yeast, 75Q-TubH (AID 1616); details: S. cerevisiae 75Q-TubH polyglutamine aggregation suppression; stronger effect = higher value
[8] = hESC survival regulators, cell-based (AID 493140); details: human embryonic stem cell survival screen; stronger effect = higher value;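 also: cells exposed to compounds for four days before counting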
[9] = Cy5 fluorescence interference with SSB-bound oligo, artefact control for HCV NS3 helicase inhibitor project, biochemical, NIH Clinical Collection, E. coli SSB (AID 743268)
[10] = test system: Hepatitis C virus NS3 helicase; assay: HCV NS3 helicase inhibitors, primary screen, biochemical, fluorescence polarization, NIH Clinical Collection (AID 743270); details: NS3 helicase binding to Cy5-dT15 DNA, stronger effect = higher value, concentration not given here
[11] = target: Single-stranded DNA-binding protein (Escherichia coli (strain K12)) (UniProt P0AGE0); assay: E. coli SSB displacement from DNA, counter-screen for HCV NS3 helicase inhibitor project, biochemical, fluorescence polarization, NIH Clinical Collection (AID 743271; in the data active = inhibition above about 28%); details: stronger effect = higher value, concentration not given here
[12] = fluorescence interference in NS3h assay format, artefact control for HCV NS3 helicase inhibitor project, biochemical, NIH Clinical Collection (AID 743272); details: fluorescence interference counterscreen, stronger effect = lower value;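 also: HCV NS3 helicase with a Cy5 labelled single stranded DNA probe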
[13] = modulation of C. elegans fzo-1 (AID 1259413);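 also: fzo-1 mutant C. elegans worms in liquid wells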; details: C. elegans fzo-1 modulator screen, mean read-out; stronger effect = higher value
[14] = target: NAD(+) hydrolase SARM1 (Homo sapiens) (UniProt Q6SZW1); assay: SARM1 TIR NADase inhibitors, cell lysate, NAD-Glo luminescence (AID 1508614;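 active = compound whose remaining NAD level is above about 45 nM, limit read from the data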;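 also: higher remaining NAD means stronger inhibition of SARM1 NADase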); details: SAM-TIR HEK293T lysate NADase, at 1 µM, stronger effect = higher value
[15] = target: Mitogen-activated protein kinase 7 (Homo sapiens) (UniProt Q13164); assay: ERK5 transactivation activators in reporter cells, primary screen, cell-based, HTS (AID 1508626;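 active = luciferase signal above three times the same-plate solvent-only control wells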;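 also: luciferase driven by Gal4-ERK5 fusion binding five Gal4 sites before minimal TATA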); details: HeLa Gal4-ERK5 transactivation, 18 h, at 5 µM, stronger effect = higher value
[16] = viability rescue of complex I mutant cybrids, primary screen, cell-based, galactose medium, ATP luminescence (AID 1645843;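 active = z-score of at least 1.8 in each of two replicates, scored against plate mean and spread of sample wells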;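 also: positive z means more ATP and so rescue of galactose-driven cybrid death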); details: complex I mutant cybrid cells, 72 h, stronger effect = higher value
R275C/beta2Delta = assay: modulators of BK channel variants, profiling panel, selectivity assay, cell-based, U2OS BacMam, thallium flux, beta subunits (AID 1259406;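 active = thallium flux through the channel raised or lowered by more than 3 SD from vehicle-only wells, actives on both sides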;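 also: initial slope of Thallos dye fluorescence rise after thallium is added; log ratio against the mean of 0.3% DMSO vehicle wells on the same plate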); details: at 30 µM
R275C/beta4 = assay: as above; details: at 30 µM
R275C/Slo1WT/beta2 = assay: as above; details: at 30 µM

Mitogen-activated protein kinase 7 (Homo sapiens), sequence (Q13164 whole entry, looked up, the tested form may be a part): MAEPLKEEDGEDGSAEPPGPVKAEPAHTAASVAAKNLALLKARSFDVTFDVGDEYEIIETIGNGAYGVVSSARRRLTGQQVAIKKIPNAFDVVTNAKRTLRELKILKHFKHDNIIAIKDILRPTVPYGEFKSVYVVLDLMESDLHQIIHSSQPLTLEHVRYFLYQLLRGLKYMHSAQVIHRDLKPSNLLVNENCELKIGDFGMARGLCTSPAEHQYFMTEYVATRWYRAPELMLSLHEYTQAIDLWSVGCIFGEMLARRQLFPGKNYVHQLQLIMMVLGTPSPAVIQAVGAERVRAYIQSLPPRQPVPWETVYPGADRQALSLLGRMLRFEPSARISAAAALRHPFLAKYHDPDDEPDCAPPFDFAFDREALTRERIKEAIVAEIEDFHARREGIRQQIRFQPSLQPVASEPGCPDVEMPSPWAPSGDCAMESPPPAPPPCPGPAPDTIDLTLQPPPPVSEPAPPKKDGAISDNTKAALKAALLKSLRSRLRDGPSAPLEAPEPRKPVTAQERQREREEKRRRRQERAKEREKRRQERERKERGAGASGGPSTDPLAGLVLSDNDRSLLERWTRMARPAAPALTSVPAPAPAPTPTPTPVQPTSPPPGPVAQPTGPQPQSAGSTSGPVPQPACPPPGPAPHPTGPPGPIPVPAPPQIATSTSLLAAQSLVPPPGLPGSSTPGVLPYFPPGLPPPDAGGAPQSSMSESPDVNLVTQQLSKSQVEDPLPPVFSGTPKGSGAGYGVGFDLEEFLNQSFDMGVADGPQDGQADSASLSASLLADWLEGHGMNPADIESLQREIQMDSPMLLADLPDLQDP
NAD(+) hydrolase SARM1 (Homo sapiens), sequence (Q6SZW1 whole entry, looked up, the tested form may be a part): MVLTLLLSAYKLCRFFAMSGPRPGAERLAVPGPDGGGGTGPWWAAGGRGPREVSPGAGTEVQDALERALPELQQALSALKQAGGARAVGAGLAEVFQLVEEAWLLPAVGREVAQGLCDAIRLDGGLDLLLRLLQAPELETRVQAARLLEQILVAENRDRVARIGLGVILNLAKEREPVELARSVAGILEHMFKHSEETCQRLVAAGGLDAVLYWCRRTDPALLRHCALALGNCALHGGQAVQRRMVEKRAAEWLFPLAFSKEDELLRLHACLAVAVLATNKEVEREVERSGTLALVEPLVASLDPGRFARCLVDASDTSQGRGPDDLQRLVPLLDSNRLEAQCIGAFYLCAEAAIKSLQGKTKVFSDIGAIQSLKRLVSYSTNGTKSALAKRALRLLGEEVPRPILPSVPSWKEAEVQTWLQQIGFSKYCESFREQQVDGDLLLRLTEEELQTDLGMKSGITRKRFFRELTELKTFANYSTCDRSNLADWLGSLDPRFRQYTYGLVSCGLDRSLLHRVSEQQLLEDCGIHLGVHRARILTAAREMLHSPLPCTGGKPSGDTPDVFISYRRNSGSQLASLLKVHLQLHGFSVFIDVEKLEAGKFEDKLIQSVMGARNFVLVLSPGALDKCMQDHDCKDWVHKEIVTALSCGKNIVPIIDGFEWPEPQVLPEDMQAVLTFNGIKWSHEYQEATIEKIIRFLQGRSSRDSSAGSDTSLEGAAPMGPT

Structure (SMILES) | inhibition [1] [%] | score [2] | rescue above control [3] | cytochrome c release ratio [4] | inhibition of aggregation [5] [%] | glutamate uptake change [6] [%] | aggregation suppression score [7] | survival [8] | fluorescence ratio [9] | inhibition [10] | inhibition [11] | fluorescence ratio [12] | mean signal [13] | remaining NAD [14] | luciferase signal [15] | z-score [16] | log fold change Tl+ flux (R275C/beta2Delta) | log fold change Tl+ flux (R275C/beta4) | log fold change Tl+ flux (R275C/Slo1WT/beta2)
Cc1ccc(S(=O)(=O)NC(=O)NN2CCCCCC2)cc1 | -0.98 | 1.2 | 1.05 | 1.07 | 69.7 | 14.9 | 0.918 | 3.17 (inactive) | 1.04 (inactive) | -2.27% (inactive) | -2.76% (inactive) | 1 (inactive) | 286 (inactive) | 10 nM (inactive) | 144 AU (inactive) | 0.415 (inactive) and 0.635 (inactive) and 0.49 (inactive) | -0.0116 (inactive) | 0.0645 (inactive) | -0.0145 (inactive)
CC(C)NCC(O)c1cc(O)cc(O)c1 (configuration not stated) | 11.6 | 1.21 | -1.18 | 0.62 | 83.9 | -18.3 | 1.15 | 10.4 (inactive) | 1.05 (inactive) | -5% (inactive) | -4.29% (inactive) | 1.02 (inactive) | 261 (inactive) | 10 nM (inactive) | 92 AU (inactive) | 0.07 (inactive) and 1.61 (inactive) | 0.0259 (inactive) | 0.0475 (inactive) | 0.0212 (inactive)
CC(=O)Nc1nnc(S(N)(=O)=O)s1 | 12.8 | 1.01 | 21.8 | 0.85 | -6.35 | 5.19 | 1.12 | 10.5 (inactive) | 1.01 (inactive) | -1.36% (inactive) | -2% (inactive) | 0.98 (inactive) | 242 (inactive) | 10 nM (inactive) | 44 AU (inactive) | 0.625 (inactive) and 0.37 (inactive) | 0.0403 (inactive) | 0.00614 (inactive) | 0.0491 (inactive)
NC(=O)N1c2ccccc2C=Cc2ccccc21 | 9.92 | 1.24 | -11.1 | 1.51 | 83.1 | -6.72 | 1.82 | 26.6 (inactive) | 1.03 (inactive) | -3.18% (inactive) | -3.53% (inactive) | 1.04 (inactive) | 259 (inactive) | 10 nM (inactive) | 36 AU (inactive) | 0.21 (inactive) and 0.34 (inactive) and 0.265 (inactive) | 0.0457 (inactive) | -0.0824 (inactive) | -0.0474 (inactive)
OC(CCN1CCCCC1)(c1ccccc1)C1CCCCC1 (configuration not stated) | -21 | 1.21 | 1.37 | 1.32 | 88.9 | -20.9 | 1.42 | 3.42 (inactive) | 0.99 (inactive) | -5.91% (inactive) | -2.76% (inactive) | 0.95 (inactive) | 211 (inactive) | 10 nM (inactive) | 56 AU (inactive) | -0.545 (inactive) and -0.525 (inactive) | -0.0882 (inactive) | 0.0638 (inactive) | 0.0146 (inactive)
CN(C)CCC[C@@]1(c2ccc(F)cc2)OCc2cc(C#N)ccc21 | – | – | – | – | – | – | – | – | 1.05 (inactive) | -1.98% (inactive) | 6.83% (inactive) | 0.96 (inactive) | 287 (inactive) | 10 nM (inactive) | – | 0.15 (inactive) and 0.43 (inactive) | 0.0841 (inactive) | 0.0144 (inactive) | 0.0208 (inactive)
CN(C)CCC=C1c2ccccc2CCc2ccccc21 | 5.08 | 0.94 | 17.6 | 1.57 | 70.5 | -1.53 | 0.931 | 7.08 (inactive) | 0.94 (inactive) | -7.73% (inactive) | -2% (inactive) | 0.92 (inactive) | 243 (inactive) | 10 nM (inactive) | 36 AU (inactive) | -0.73 (inactive) and -1.31 (inactive) | 0.128 (active) | 0.135 (active) | 0.00351 (inactive)
NS(=O)(=O)c1cc(C2(O)NC(=O)c3ccccc32)ccc1Cl (configuration not stated) | 2.88 | 1.55 | -4.25 | 0.9 | 77 | -2.06 | 1.49 | 4.42 (inactive) | 0.81 (inactive) | -2.27% (inactive) | 1.05% (inactive) | 1 (inactive) | 251 (inactive) | 10 nM (inactive) | 36 AU (inactive) | 0.15 (inactive) | -0.0423 (inactive) | -0.0855 (inactive) | 0.0191 (inactive)
CN(C)CCCN1c2ccccc2Sc2ccc(Cl)cc21 | 1.97 | 0.97 | 0 | 1.17 | 35.3 | 11.9 | 1.25 | 3.17 (inactive) | 1.03 (inactive) | -4.09% (inactive) | -1.24% (inactive) | 0.91 (inactive) | 252 (inactive) | 10 nM (inactive) | 68 AU (inactive) | -1.52 (inactive) and -1.29 (inactive) and -1.43 (inactive) | 0.103 (active) | 0.154 (active) | -0.0668 (inactive)
OCCN1CCN(CCCN2c3ccccc3Sc3ccc(Cl)cc32)CC1 | -20.9 | 0.86 | – | 1.23 | 49 | 5.53 | 0.889 | 1.67 (inactive) | 1.01 (inactive) | -2.27% (inactive) | 1.81% (inactive) | 0.84 (inactive) | 256 (inactive) | 10 nM (inactive) | 44 AU (inactive) | -1.29 (inactive) and -1.32 (inactive) | -0.0309 (inactive) | 0.17 (active) | -0.0801 (inactive)
C=C(CC)C(=O)c1ccc(OCC(=O)O)c(Cl)c1Cl | 6.66 | 0.22 | 6.67 | 0.63 | 30.1 | 5.34 | 0.145 | 25.6 (inactive) | 2.96 (active) | -4.09% (inactive) | 2.57% (inactive) | 0.9 (inactive) | 255 (inactive) | 10 nM (inactive) | 64 AU (inactive) | -0.85 (inactive) and -0.03 (inactive) | 0.0176 (inactive) | -0.0645 (inactive) | 0.0108 (inactive)
CCN(CC)CCNC(=O)c1ccc(N)cc1 | -1.81 | 1.26 | 9.03 | 1.74 | 49.4 | -9.57 | 1.03 | 12.9 (inactive) | – | – | – | – | 241 (inactive) | 10 nM (inactive) | 56 AU (inactive) | 0.47 (inactive) and -0.57 (inactive) and 0.345 (inactive) | -0.0122 (inactive) | -0.0764 (inactive) | -0.03 (inactive)
CN(C)CCCN1c2ccccc2CCc2ccccc21 | -29.3 | 1.28 | 5.01 | 1.3 | 41 | 5.43 | 1.2 | 8.08 (inactive) | – | – | – | – | 235 (inactive) | 10 nM (inactive) | 44 AU (inactive) | -0.9 (inactive) and -0.525 (inactive) and -0.59 (inactive) | 0.158 (active) | 0.109 (inactive) | 0.0178 (inactive)
CC(C)(C)NCC(O)c1cc(O)cc(O)c1 (configuration not stated) | 10.1 | 1.33 | -7.82 | 1.15 | 47.9 | 22.8 | 1.5 | 21.1 (inactive) | 1.05 (inactive) | -2.27% (inactive) | -3.53% (inactive) | 1.04 (inactive) | 269 (inactive) | 10 nM (inactive) | 108 AU (inactive) | 0.355 (inactive) and 1.03 (inactive) | -0.00466 (inactive) | 0.00501 (inactive) | -0.0142 (inactive)
Nc1ccc(S(=O)(=O)c2ccc(N)cc2)cc1 | 2.36 | 0.97 | 9.67 | 0.87 | 66.2 | -16.9 | 1.25 | 11.6 (inactive) | 0.97 (inactive) | -3.18% (inactive) | 0.29% (inactive) | 0.95 (inactive) | 228 (inactive) | 10 nM (inactive) | 32 AU (inactive) | -0.16 (inactive) | 0.0154 (inactive) | -0.0181 (inactive) | -0.0232 (inactive)
CC(CN1c2ccccc2Sc2ccccc21)N(C)C (configuration not stated) | -21.1 | 1.87 | 27.9 | 0.77 | 66.7 | 9.05 | 1.37 | 1.42 (inactive) | 0.91 (inactive) | -5% (inactive) | 3.34% (inactive) | 0.93 (inactive) | 245 (inactive) | 10 nM (inactive) | 144 AU (inactive) | -1.14 (inactive) and -0.84 (inactive) and -0.715 (inactive) | 0.176 (active) | 0.0949 (inactive) | -0.0568 (inactive)
Cc1ccc(Cl)c(Nc2ccccc2C(=O)O)c1Cl | 12.9 | 0.67 | 16.6 | 1.42 | 46.5 | -15.8 | 0.94 | 16.6 (inactive) | 0.6 (active) | 0.45% (inactive) | -0.48% (inactive) | 1 (inactive) | 249 (inactive) | 10 nM (inactive) | 48 AU (inactive) | 2.05 (inactive) and 0.72 (inactive) | 0.336 (active) | 0.266 (active) | 0.0371 (inactive)
CCCNC(=O)NS(=O)(=O)c1ccc(Cl)cc1 | 10.9 | 1.66 | -4.58 | 1.77 | 91 | -12.9 | 1.38 | 13.6 (inactive) | 0.93 (inactive) | -2.27% (inactive) | 1.05% (inactive) | 0.96 (inactive) | 243 (inactive) | 10 nM (inactive) | 276 AU (active) | 0.8 (inactive) and 0.135 (inactive) | 0.0638 (inactive) | 0.017 (inactive) | -0.0244 (inactive)
CN(C)C(=O)Oc1ccc[n+](C)c1 | 18.4 | 1.37 | -0.24 | 0.97 | 27 | -0.9 | 1.35 | – | 1.01 (inactive) | 0.45% (inactive) | 0.29% (inactive) | 0.97 (inactive) | 265 (inactive) | 10 nM (inactive) | 48 AU (inactive) | 0.81 (inactive) and 0.62 (inactive) | 0.0292 (inactive) | -0.0147 (inactive) | 0.0451 (inactive)
